Where “and” joins values, the source holds several entries; their conditions need not be identical. Equal values may be shown once. Results filed as inconclusive are left out. Where a call stands in place of a potency, no number is given. The source holds several records for some structures; these can differ, active in one and inactive in another. Calls of active or inactive are those of the source. Unless noted, calls follow the shape of the dose curve; as a rule, active = well fitted curve in the direction sought with a large enough effect in the repeat runs; inconclusive = weak or mixed curves; inactive = no such curve, though single readings can be large; an effect the other way counts as inactive or inconclusive.
What was measured:
[1] = qHTS assay for small molecule agonists of the p53 signaling pathway (AID 651631; calls by dose curve; also: nearly all actives have a fitted effect of over 15% in size; also: potency is read from the fitted curve at half-maximal effect)
In short: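 HCT-116 cells carrying a stable p53 response element–beta-lactamase reporter were plated, rested 5 h at 37 °C, then exposed to compound in DMSO for 16 h at 37 °C; reporter activity was read as FRET substrate fluorescence after 2 h at room temperature.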

[2] = qHTS assay for small molecules that induce genotoxicity in human embryonic kidney cells expressing luciferase-tagged ATAD5 (AID 651632); also: nearly all actives have a fitted effect of over 15% in size; also: potency is read from the fitted curve at half-maximal effect
In short: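 Luminescence read-out: after 16 hr compound exposure at 37C, ATAD5-luciferase HEK293T cells received Amplite, 30 min RT, then CCD imaging. A rise in signal marks genotoxic stress.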

[3] = qHTS assay for small molecules that induce genotoxicity in human embryonic kidney cells expressing luciferase-tagged ATAD5 - cell viability (AID 651634; calls by dose curve; also: nearly all actives have a fitted effect of over 25% in size; also: potency is read from the fitted curve at half-maximal effect)
In short: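 HEK293T ATAD5-luc cells, 2,000/well; compound 15.5 hr, 37C/5% CO2; CellTiter-Fluor 30 min, 37C; fluorescence read.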

[4] = qHTS assay for small molecule disruptors of the mitochondrial membrane potential - cell viability (AID 720634; calls by dose curve; also: nearly all actives have a fitted effect of over 20% in size; also: potency is read from the fitted curve at half-maximal effect)
In short: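 Luminescence from CellTiter-Glo (ATP content) gave viability in HepG2 cells, read in the same wells as the MMP dye assay after 1 hr compound exposure at 37 C.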

[5] = qHTS assay for small molecule disruptors of the mitochondrial membrane potential (AID 720635); also: potency is read from the fitted curve at half-maximal effect
In short: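 Mitochondrial membrane potential tracked with Mito-MPS dye, red aggregates (ex 540/em 590 nm) against green monomers (ex 490/em 535 nm). Compound treatment 1 hr at 37C, dye 30 min in HepG2.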

[6] = qHTS assay to test for compound auto fluorescence at 590 nm (red) in HepG2 cells (AID 720674); also: potency is read from the fitted curve at half-maximal effect
In short: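 We screened compounds on adherent HepG2 cells, incubating them for an hour at 37 C in 5% CO2 before reading emission at 590 nm under 540 nm excitation; values reflect equivalence to Rose Bengal sodium fluorescence.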

[7] = qHTS assay to test for compound auto fluorescence at 535 nm (green) in HepG2 cells (AID 720675); also: potency is read from the fitted curve at half-maximal effect
[8] = qHTS assay to test for compound auto fluorescence at 460 nm (blue) in HEK293 cells (AID 720678)
In short: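 Intrinsic compound fluorescence is recorded in live HEK293 cultures after overnight incubation at 37C, 5% CO2, using excitation 405 nm and emission 460 nm. Values are referenced to triamterene.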

[9] = qHTS assay to test for compound auto fluorescence at 590 nm (red) in HEK293 cells (AID 720679); also: potency is read from the fitted curve at half-maximal effect
In short: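 Red autofluorescence, HEK293 cells: 2,000 cells/well; attach 4-5 hr 37C; add 23 nL cpd or DMSO; incubate o/n 37C 5% CO2; read Ex540/Em590; Rose Bengal sodium reference.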

[10] = qHTS assay for small molecule agonists of the p53 signaling pathway - cell viability (AID 651633; calls by dose curve; also: nearly all actives have a fitted effect of over 30% in size; also: potency is read from the fitted curve at half-maximal effect)
In short: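 Viability counter-read: CellTiter-Glo luminescence (30 min, room temperature) in the same p53RE-bla plates. These plates had been exposed to compounds for 16 h at 37 C.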
Tags tell the direction and shape of the fitted curve or compound fluorescence and quenching.

| SMILES | Potency [1] | Potency [2] | Potency [3] | Potency [4] | Potency [5] | Potency [6] | Potency [7] | outcome [8] | Potency [9] | Potency [10] |
| --- | --- | --- | --- | --- | --- | --- | --- | --- | --- | --- |
| CCCOCCO | inactive | inactive | inactive | inactive | inactive | inactive | inactive | inactive | inactive | – |
| CC(=O)Nc1ccc2c(c1)Cc1cc(NC(C)=O)ccc1-2 | inactive | inactive | – | inactive | inactive | inactive | inactive | inactive | inactive | inactive |
| O=C(O)c1ccc(O)cc1 | inactive | inactive | – | inactive | inactive | inactive | inactive | inactive | inactive | inactive |
| O=C(O)CCCC(=O)O | inactive | inactive | – | inactive | inactive | inactive | inactive | inactive | inactive | inactive |
| CC1=CC(C)(C)Nc2ccccc21 | inactive | inactive | inactive | inactive | inactive and 59.5 µM (active) | inactive | inactive | inactive | inactive | – |
| ClC/C=C/CCl | inactive | inactive | inactive | inactive | inactive | inactive | inactive | inactive | inactive | – |
| C/C=C/C(=O)N(CC)c1ccccc1C | inactive | inactive | inactive | inactive | inactive | inactive | inactive | inactive | inactive | – |
| O=S1(=O)CCCO1 | inactive | inactive | inactive | inactive | inactive | inactive | inactive | inactive | inactive | inactive |
| CCCCCCCCCCCCCO | inactive | inactive | – | inactive | inactive | inactive | inactive | inactive | inactive | inactive |
| Cc1ccc(C)c(O)c1 | inactive | inactive | – | inactive | inactive | inactive | inactive | inactive | inactive | – |
| CC(=O)Oc1ccc(C(c2ccc(OC(C)=O)cc2)c2ccccn2)cc1 | 944 nM (active) and 271 nM (active) | inactive | – | inactive | 6.68 µM (active) and 21.6 µM (active) | inactive | inactive | inactive | inactive | 668 nM (active) and 483 nM (active) |
| Cc1ccc(C(C)(C)C)cc1 | inactive | inactive | inactive | inactive | inactive | inactive | inactive | inactive | inactive | – |
| CC(C)=CCO | inactive | inactive | – | inactive | inactive | inactive | inactive | inactive | inactive | – |
| CCC(Cc1c(I)cc(I)c(N)c1I)C(=O)O (stereo not given) | inactive | inactive | inactive | inactive | inactive | inactive | inactive | inactive | inactive | – |
| C=CCNCC=C | inactive | inactive | – | – | – | inactive | inactive | inactive | inactive | inactive |
| NCCS(=O)(=O)O | inactive | inactive | inactive | inactive | inactive and 7.13 µM (active) | inactive | inactive | inactive | inactive | inactive |
| Cc1ccc([N+](=O)[O-])c(C)c1 | inactive | inactive | inactive | inactive | inactive | inactive | inactive | inactive | inactive | inactive |
| O=C1CCc2ccccc2O1 | inactive | inactive | – | inactive | inactive | inactive | inactive | inactive | inactive | inactive |
| C=CN1CCCC1=O | inactive | inactive | – | inactive | – | inactive | inactive | inactive | inactive | inactive |
| c1ccc2cc3ccccc3cc2c1 | inactive | inactive | inactive | inactive | 5.01 µM (active) and 34.4 µM (active) | inactive | inactive | inactive | inactive | inactive |
| C[C@]12CC[C@@H]3c4ccc(O)cc4CC[C@H]3[C@@H]1CC[C@@H]2O | 13.3 µM (active) and 19.3 µM (active) and 9.69 µM (active) | inactive | – | inactive | 26.6 µM (active) and 30.6 µM (active) and 17.2 µM (active) | inactive | inactive | inactive | inactive | – |
| [Na+] | inactive | inactive | inactive | inactive | inactive | inactive | inactive | inactive | inactive | inactive |
| C=C[C@@]1(C)CC(=O)[C@]2(O)[C@@]3(C)[C@@H](O)CCC(C)(C)[C@@H]3[C@H](O)[C@H](OC(C)=O)[C@@]2(C)O1 | inactive | 266 nM (active) and 122 nM (active) | inactive | inactive | 26.6 µM (active) | inactive | inactive | inactive | inactive | inactive |
| COC(=O)C(C)Oc1ccc(Oc2ncc(C(F)(F)F)cc2Cl)cc1 (stereo not given) | inactive | inactive | inactive | inactive | inactive | inactive | inactive | inactive | inactive | – |

| SMILES | Potency [1] | Potency [2] | Potency [3] | Potency [4] | Potency [5] | Potency [6] | Potency [7] | outcome [8] | Potency [9] | Potency [10] |
| --- | --- | --- | --- | --- | --- | --- | --- | --- | --- | --- |
| Brc1nc2ccccc2s1 | inactive | inactive | – | inactive | inactive | inactive | inactive | inactive | inactive | inactive |
| COc1ccc(C(=O)c2ccccc2O)c(O)c1 | inactive | inactive | – | inactive | 8.04 µM (active) and 8.61 µM (active) | inactive | inactive | inactive | inactive | inactive |
| CC(C)(C)c1cccc(C(C)(C)C)c1O | inactive | inactive | – | inactive | 16.8 µM (active) and 15.4 µM (active) | inactive | inactive | inactive | inactive | inactive |
| O=[Se](O)O | 24.4 µM (active) and inactive | inactive | 0.687 µM (active) | inactive | 8.64 µM (active) and inactive | inactive | inactive | inactive | inactive | inactive |
| O=C(O)c1cc(=O)[nH]c(=O)[nH]1 | inactive | inactive | inactive | inactive | inactive | inactive | inactive | inactive | inactive | – |
| CC(=O)[C@@]1(O)CC[C@H]2[C@@H]3C[C@H](C)C4=CC(=O)C=C[C@]4(C)[C@@]3(F)[C@@H](O)C[C@@]21C | inactive | inactive | – | inactive | – | inactive | inactive | inactive | inactive | – |
| OC[C@@H](O)[C@@H](O[C@@H]1O[C@H](CO)[C@H](O)[C@H](O)[C@H]1O)[C@H](O)[C@@H](O)CO | inactive | inactive | inactive | inactive | inactive | inactive | inactive | inactive | inactive | inactive |
| COC(=O)c1ccc(C)cc1 | inactive | inactive | inactive | inactive | inactive | inactive | inactive | inactive | inactive | inactive |
| COC(=O)CC(=O)OC | inactive | inactive | – | inactive | inactive | inactive | inactive | inactive | inactive | – |
| c1ccc2ncccc2c1 | inactive | inactive | – | inactive | inactive | inactive | inactive | inactive | inactive | inactive |
| CN(C)CCCN1c2ccccc2Sc2ccc(Cl)cc21 | 10.9 µM (active) | inactive | inactive | inactive | – | inactive | inactive | inactive | inactive | inactive |
| C[C@]12CC[C@@H]3c4ccc(O)cc4CC[C@H]3[C@@H]1CC[C@H]2O | 15.6 µM (active) and 27.3 µM (active) | inactive | – | – | 27.8 µM (active) and 27.3 µM (active) | inactive | inactive | inactive | inactive | inactive |
| O=C1OC2(c3ccccc31)c1cc(I)c(O)c(I)c1Oc1c2cc(I)c(O)c1I | inactive | inactive | – | inactive | – | 11.2 µM (active) and 20 µM (active) and 17.8 µM (active) | 14.1 µM (active) and 10 µM (active) and 17.8 µM (active) | inactive | 17.8 µM [fluorescent] (active) [middle of 4 runs] | inactive |
| CCO[Si](CCCNC(N)=O)(OCC)OCC | inactive | inactive | inactive | inactive | inactive | inactive | inactive | inactive | inactive | inactive |
| c1ccc2c(c1)ccc1cc3c(ccc4ccccc43)cc12 | 12.1 µM (active) | 853 nM (active) and 959 nM (active) | inactive | inactive | inactive | inactive | inactive | inactive | inactive | – |
| Nc1ccc2c(c1)C(=O)c1ccccc1C2=O | – | 4.77 µM (active) and 7.7 µM (active) | inactive | inactive | 268 nM (active) and 386 nM (active) | inactive | inactive | inactive | inactive | inactive |
| Nc1ccc2c(O)cc(S(=O)(=O)O)cc2c1 | – | inactive | inactive | inactive | – | inactive | inactive | inactive | inactive | inactive |
| O=C(O)COCCN1CCN(C(c2ccccc2)c2ccc(Cl)cc2)CC1 (stereo not given) | – | inactive | inactive | inactive | – | inactive | inactive | inactive | inactive | inactive |
| IC(I)I | inactive | inactive | – | – | – | inactive | inactive | inactive | inactive | – |
| O=Cc1ccccc1C=O | – | 11.9 µM (active) | 21.1 µM (active) | inactive and 61.1 µM (active) | 21.1 µM (active) and 30.6 µM (active) | inactive | inactive | inactive | inactive | 11.9 µM (active) and 12.2 µM (active) |
| OCCNCCO | – | inactive | inactive | inactive | inactive | inactive | inactive | inactive | inactive | 19.3 µM (active) and inactive |
| Cc1ccc(S(=O)(=O)O)cc1C | – | inactive | – | inactive | inactive | inactive | inactive | inactive | inactive | inactive |
| CC1(C)NC(=O)N(c2ccc([N+](=O)[O-])c(C(F)(F)F)c2)C1=O | – | inactive | inactive | inactive | – | inactive | inactive | inactive | inactive | inactive |

From PubChem BioAssay (Tox21)
